Broadly, the inhibition is the change of the read-out against control, counted positive when it falls.

“And” between values parts separate entries of the source, which are not always exact repeats. Equal entries are not always repeated. The campaign covered roughly 290,000 compounds. About 27,000 (9.3%) were called active. Cut-off read from the data, not from the text of the source: active = inhibition mostly above about 28% (no sharp cut-off); inactive = mostly below about 43%. Shown is part of a subset that was picked to be rich in actives.

This experiment can be described thus: A qHTS for Small Molecule Inhibitors of Shiga Toxin. Note: 0% is about no effect. The following applies: Vero cells, Shiga toxin protein synthesis inhibition reporter; at 38.7 µM, hits give high values. For orientation: Quantitative high-throughput screening tests each substance at several concentrations.
Consider `Cc1nn2c(c1-c1ccccc1)N=C(c1ccco1)CC2c1ccccc1` (configuration not stated), for which the inhibition is 103% (active).
Regarding `Cc1ccc(N=Nc2c(C)[nH]n(-c3ccccc3)c2=O)cc1`, the inhibition is 25.5% (inactive).
For `Cn1ccc(NC(=O)Nc2ccc(Cl)cc2)n1`, the inhibition was 93% (active).
With `O=C(N/N=C/c1cc([N+](=O)[O-])ccc1O)/C(=C\c1cccs1)NC(=O)c1ccccc1`, the inhibition is -4.29% (inactive).
On to `CN(C)C(=O)c1ccc(NC(=O)c2ccccc2-c2ccccc2)cc1`, for which the inhibition is -11.5% (inactive).
Take `CCC1=NN2C(=N)/C(=C/c3cc(C)n(-c4ccccc4)c3C)C(=O)N=C2S1`: the inhibition is 6.12% (inactive).
`C=CCNc1nc(C)nc(OC)n1`: the inhibition is -12.3% (inactive).
Next, `O=C1CCCN2N=C(SCC(=O)Nc3ccc(Br)cc3)SC2=N1`: -4.09% (inactive); `CC(=O)Nc1ccc(NS(=O)(=O)c2ccc3c(c2)NC(=O)CC(=O)N3)cc1`: -11.9% (inactive); `Clc1ccccc1SCc1nc2ccccc2[nH]1`: 79.4% (active).
With `COc1ccc(Cl)cc1NC(=O)c1cccc(N2C(=O)C3CC=CCC3C2=O)c1` (configuration not stated), the inhibition is -4.45% (inactive).
On to `C/C(=C/c1ccccc1)C(=O)N1CCN(c2ccccc2)CC1`, for which the inhibition is 18.9% (inactive).
`COc1ccc(N2C(=O)C(CC(=O)Nc3ccccc3)N(Cc3ccc(OC)c(OC)c3)C2=O)cc1` (configuration not stated): the inhibition was 40.7% (inactive).
For `COc1cc2c(C(=O)N(C)c3cc(Cl)ccc3OC)cn(C)c(=O)c2cc1OC`, the inhibition was -4.23% (inactive).
As for `COCc1cc(=O)oc2cc(NS(=O)(=O)c3ccc(C)cc3)ccc12`, the inhibition was 7.5% (inactive).
Turning to `CCOc1ccc(CNC(=O)CCC(=O)N2CCSc3ccccc32)cc1`, the inhibition was 5.1% (inactive).
In the case of `NC(=O)c1cc(S(=O)(=O)N2CCCC2)ccc1OCc1ccc(F)cc1`, the inhibition is -10.2% (inactive).
In the case of `COc1cc(/C=C2\C(=N)N3N=C(CC(=O)N4CCOCC4)SC3=NC2=O)cc(OC)c1OC`, the inhibition was -7.7% (inactive).
For `CCOC(=O)c1nc(Nc2ccc(C(=O)OC)cc2)c2ccccc2n1`, the inhibition is 17% (inactive).
With `CC1CN(C(=S)Nc2ccccc2F)CC(C)O1` (configuration not stated), the inhibition is -12% (inactive).
As to `COC(=O)c1ccc(NC(=O)c2ccccc2NS(=O)(=O)c2ccccc2)cc1`, the inhibition is 5.81% (inactive).
Take `CCOc1c2ccc(C(=O)NCc3ccc4c(c3)OCO4)cc2nn1C`: the inhibition is 9.39% (inactive).
As to `Cc1cc(C)c(C(=O)CSc2nc(C)cc(=O)[nH]2)c(C)c1`, the inhibition is -13.9% (inactive).
Turning to `Cc1cccc(N(C)C(=O)c2cc(S(=O)(=O)N3CCCCC3)c[nH]2)c1`, the inhibition is -6.21% (inactive).
Regarding `CCn1c(=O)c(=O)[nH]c2c(=O)oc3ccc(S(=O)(=O)Nc4ccc(OC)cc4)cc3c21`, the inhibition was -7.69% (inactive).
Regarding `Cc1ccccc1CSCC(=O)NC(=O)NC(C)(C)C`, the inhibition is 11% (inactive).
The figure for `CCCS(=O)(=O)Nc1ccc(-c2cn3c(n2)SCC3)cc1` is 27.3% (inactive); for `Cc1cccc(-n2c(O)c(/C=N/N3CCOCC3)c(=O)[nH]c2=S)c1` it is -12.5% (inactive).
For the compound `CCN(CC)CCN1C(=O)C(=O)/C(=C(/O)c2ccccc2)C1c1ccccc1F` (configuration not stated), the inhibition is 19.4% (inactive).
The figure for `CCOC(=O)N1CCN(C(=O)C(=O)Nc2sc3c(c2C#N)CC(C)(C)OC3)CC1` is -6.06% (inactive); for `O=S(=O)(c1ccc2c(c1)OCCCO2)N1CCN(S(=O)(=O)c2c(F)cccc2F)CC1` it is -5.98% (inactive); for `O=C(N/N=C1\CCSC1)c1cc(Cl)ccc1O` it is 35.8% (active).
Regarding `COC(=O)c1cc(NC(=O)c2cc(C(C)(C)C)nn2Cc2cccc(C)c2)ccc1N1CCOCC1`, the inhibition was -6.65% (inactive).
For `CC(NC(=O)COc1ccc(-c2ccccc2)cc1)C1CCCO1` (configuration not stated), the inhibition is 12% (inactive).
Next, `COc1cc(OC)cc(C(=O)NCC(=O)OCc2csc(-c3ccccc3)n2)c1`: 21% (inactive).
`COc1ccc(N2CCN(C3CC(=O)N(c4ccc5c(c4)OCCO5)C3=O)CC2)cc1` (configuration not stated): the inhibition is -9.64% (inactive).
As to `COC(=O)c1nc(NC(=O)c2ccc(F)cc2)n[nH]1`, the inhibition is 0.673% (inactive).
As for `Cc1cccc(N=Nc2c(C)[nH]n(-c3ccccc3)c2=O)c1`, the inhibition was -4.8% (inactive).
Regarding `Cc1cc(/C=N/Nc2ccc([N+](=O)[O-])cn2)c(C)n1-c1cccc(C(=O)O)c1`, the inhibition is 81.9% (active).
Next, `O=S(=O)(NCC1CC1)c1ccc(F)c(Cl)c1`: 1.18% (inactive); `COc1ccc(NC(=O)c2ccc(C#CC(C)(C)O)cc2)cc1`: 28% (inactive).
For the compound `Nc1nc(NCc2ccccc2)n(-c2ccccc2)n1`, the inhibition is -6.24% (inactive).
For the compound `COc1ccc(C2=NOC3(CC(=O)N(c4ccc(C)cc4)C3=O)C2)cc1` (configuration not stated), the inhibition is 36.5% (inactive).
As to `CC(C)C[C@H](NC(=O)N1CC(=O)Nc2ccccc21)C(=O)N[C@H](Cc1ccccc1)C(=O)O`, the inhibition is -3.7% (inactive).
As to `COc1ccc2c(c1)C(NS(=O)(=O)OCC(Cl)(Cl)Cl)CCC2` (configuration not stated), the inhibition was -7.98% (inactive).
Consider `O=C(OCC(=O)c1cccs1)C1=COCCO1`, for which the inhibition was 98.9% (active).
Next, `C/C(=N\NC(=O)CNc1cccc2ccccc12)c1ccc(Br)s1`: -8.07% (inactive).
Consider `CCOC(=O)CSc1nc2ccc(C)cc2n2cnnc12`, for which the inhibition is 9.64% (inactive).
In the case of `NNC(=O)CSc1nnc(-c2ccccc2)n1-c1ccccc1`, the inhibition is -7.44% (inactive).
In the case of `CCOC(=O)c1cc(S(=O)(=O)NCCc2ccc(OC)c(OC)c2)cn1C`, the inhibition was -9.15% (inactive).
With `Cc1ccc(NC(=S)Nc2ncccc2C)c(C)c1`, the inhibition is 54.2% (active).
As for `N#Cc1ccc(-c2nc3cc(C#N)c(C#N)cc3nc2-c2ccccc2)cc1C#N`, the inhibition is 56.6% (active).
In the case of `Cc1ccccc1NC(=S)NNC(=O)c1cccc(Br)c1`, the inhibition was 48.8% (inactive).
The figure for `Cc1ccc(C(=O)NCC(=O)OCC(=O)NC2CCCCCCC2)cc1` is -5.5% (inactive); for `O=C(CCN1C(=O)C2C3CCC(C3)C2C1=O)Nc1ccc(Cl)cc1Cl` (configuration not stated) it is 30.5% (inactive).
As for `Cn1c(CC(=O)Nc2ccccc2)nnc1SCC(=O)c1ccccc1`, the inhibition was 0.707% (inactive).
The figure for `Cc1ccc2nc(/C(C#N)=C\c3ccc(OC(=O)c4cccs4)cc3)[nH]c2c1` is 52.8% (active).
As to `CCN(CC)S(=O)(=O)c1ccc(N2CCOCC2)c(NC(=O)C2CSC3(C)CCC(=O)N23)c1` (configuration not stated), the inhibition is -6.24% (inactive).
For `Cc1ccc(CNC(=O)Cn2cnc(S(=O)(=O)N3CCCCC3)c2)o1`, the inhibition was 0.422% (inactive).
Take `OCCC(O)CO` (configuration not stated): the inhibition is -8.78% (inactive) and 20.3% (inactive) and 19.5% (inactive).
As for `O=C(c1ccc(CS(=O)(=O)c2ccccc2)o1)N1CCN(c2ccccc2)CC1`, the inhibition was -5.16% (inactive).
As for `O=S(=O)(c1ccc(Br)cc1)c1nc(-c2ccccc2)oc1N1CCOCC1`, the inhibition was -6.09% (inactive).
Regarding `O=C(O)c1ccc(N=NN2CCOCC2)cc1`, the inhibition was 38.4% (active).
Take `O=C(NCc1ccccn1)c1cc(Br)ccc1Cl`: the inhibition is 29.6% (inactive).
`S=C(c1ccc(-c2ccccc2)o1)N1CCCCC1`: the inhibition was 98.2% (active).
As for `O=C(c1cc2ccccc2o1)N1CCN(c2cccc(C(F)(F)F)c2)CC1`, the inhibition is -15.8% (inactive).
For the compound `Cc1ccc(/C=N/NC(=O)CNC(=O)COc2ccccc2)o1`, the inhibition was -15.5% (inactive).
Turning to `CCN(CC)S(=O)(=O)c1ccc2nc(COC(=O)c3n[nH]c4ccccc34)[nH]c2c1`, the inhibition is -12.2% (inactive).
As to `CC(C)NC(=O)C(c1ccc(F)cc1)N(C(=O)CCC(=O)Nc1ccccn1)c1ccccc1F` (configuration not stated), the inhibition is -8.5% (inactive).
For the compound `O=C(CNC(=O)c1ccccc1F)c1ccc(Br)cc1`, the inhibition is 79.7% (active).
Consider `O=C(CSC(=S)N1CCCCC1)c1c(F)cccc1F`, for which the inhibition is 61.7% (active).
As for `COc1cccc(N(CC(=O)Nc2cccc(F)c2)S(C)(=O)=O)c1`, the inhibition is 12.9% (inactive).
Regarding `Cc1nc2cc(NCc3cccs3)ccc2n1C`, the inhibition is 47.7% (active).
As to `Nc1c(-c2cccc(Cl)c2)cnn1-c1cccc([N+](=O)[O-])c1`, the inhibition was 48.6% (active).
Regarding `CNC[C@H](CC1CCCCC1)NC[C@H](NCCC1CCCC1)[C@H](C)O`, the inhibition is -0.811% (inactive).
On to `Cc1ccc(NC(=O)Nc2ccccc2)c(Br)c1`, for which the inhibition is 105% (active).
For the compound `Cc1cc(=O)[nH]c(Nc2cccc(Br)c2)n1`, the inhibition was -10.8% (inactive).
With `O=C(Nc1ccccc1)c1ccc2c(c1)OCO2`, the inhibition was 58.7% (active).
As for `CCCNC(=O)N1CCC(c2ccc3c(c2)OCO3)CC1`, the inhibition was -2.98% (inactive).
Take `O=C(Cc1ccc(F)cc1)N/N=C/c1ccc2c(c1)OCO2`: the inhibition is 42.2% (inactive).
Next, `S=C(NCc1ccco1)Nc1ccc2c(c1)OCCO2`: 69.3% (active).
As for `CC(C)CC(=O)NC(=S)Nc1cc(C(=O)O)ccc1Cl`, the inhibition was 30.7% (inactive).
In the case of `O=C(NCC(=O)N1CCN(c2ccccc2F)CC1)c1cccs1`, the inhibition is 26.2% (inactive).
The figure for `CCOc1cc(/C=C/c2nc3ccccc3c(=O)[nH]2)cc(Br)c1OC` is 31.4% (inactive).
Next, `Cc1nc2ccccc2c(=O)n1-c1ccc(Cl)cc1Cl`: -14.3% (inactive); `COc1ccc(-c2nc3c(s2)CCc2onc(-c4ccc(OC)cc4)c2-3)cc1`: -4% (inactive); `COc1ccc2oc(-c3cccc(NC(=O)CSc4ccc(Cl)cc4)c3)nc2c1`: 13.6% (inactive).
Next, `COc1ccc(C(=O)Nc2ccccc2C(=O)N/N=C/c2ccccc2OC)cc1`: 89.2% (active); `ONC(=Nc1ccccc1)c1ccccc1Cl`: -18.8% (inactive).
On to `COc1ccc(COC(=O)c2ccc(Cl)c(S(=O)(=O)N3CCOCC3)c2)cc1F`, for which the inhibition was -8.8% (inactive).
Next, `COc1cccc2sc(N(CCCN(C)C)C(=O)CCS(=O)(=O)c3ccccc3)nc12`: 8.49% (inactive); `O=C(c1ccccc1)N1N=C(c2ccccc2O)CC1c1ccc(Br)cc1` (configuration not stated): 10.4% (inactive).
Next, `CCOC(=O)C1CCN(S(=O)(=O)c2c(C)noc2C)CC1`: 30.7% (inactive).
With `O=C1CS(=O)CN1c1ccc(Oc2ccccc2)cc1` (configuration not stated), the inhibition is -11.4% (inactive).
As for `COc1ccc(-c2onc3ccc(C(C)=O)cc23)cc1`, the inhibition was -4.4% (inactive).
For `COc1ccc(CNC(=O)C(NS(=O)(=O)c2cccc3nsnc23)C(C)C)cc1` (configuration not stated), the inhibition is -7.36% (inactive).
For `CC(C)(C)C1CCC(=NNC(=O)c2cc(-c3ccccc3)n[nH]2)CC1` (configuration not stated), the inhibition is 5.96% (inactive).
